# Source: PubChem
# USP10 inh = inhibitors of human USP10 deubiquitinase | Ubiquitin carboxyl-terminal hydrolase 10 (Homo sapiens), Q14694 | purified USP10, Ub-rhodamine fluorescence, 60 min | inhibition, % at 20 µM | 1.1% of 47,000 active
# USP8 block = inhibitors of human USP8 deubiquitinase; Ubiquitin carboxyl-terminal hydrolase 8 (Homo sapiens), P40818; purified USP8, Ub-rhodamine cleavage fluorescence, 30 min; 4.2% of 47,000 active; inhibition, % at 20 µM
# Target sequence (P40818 whole entry, looked up): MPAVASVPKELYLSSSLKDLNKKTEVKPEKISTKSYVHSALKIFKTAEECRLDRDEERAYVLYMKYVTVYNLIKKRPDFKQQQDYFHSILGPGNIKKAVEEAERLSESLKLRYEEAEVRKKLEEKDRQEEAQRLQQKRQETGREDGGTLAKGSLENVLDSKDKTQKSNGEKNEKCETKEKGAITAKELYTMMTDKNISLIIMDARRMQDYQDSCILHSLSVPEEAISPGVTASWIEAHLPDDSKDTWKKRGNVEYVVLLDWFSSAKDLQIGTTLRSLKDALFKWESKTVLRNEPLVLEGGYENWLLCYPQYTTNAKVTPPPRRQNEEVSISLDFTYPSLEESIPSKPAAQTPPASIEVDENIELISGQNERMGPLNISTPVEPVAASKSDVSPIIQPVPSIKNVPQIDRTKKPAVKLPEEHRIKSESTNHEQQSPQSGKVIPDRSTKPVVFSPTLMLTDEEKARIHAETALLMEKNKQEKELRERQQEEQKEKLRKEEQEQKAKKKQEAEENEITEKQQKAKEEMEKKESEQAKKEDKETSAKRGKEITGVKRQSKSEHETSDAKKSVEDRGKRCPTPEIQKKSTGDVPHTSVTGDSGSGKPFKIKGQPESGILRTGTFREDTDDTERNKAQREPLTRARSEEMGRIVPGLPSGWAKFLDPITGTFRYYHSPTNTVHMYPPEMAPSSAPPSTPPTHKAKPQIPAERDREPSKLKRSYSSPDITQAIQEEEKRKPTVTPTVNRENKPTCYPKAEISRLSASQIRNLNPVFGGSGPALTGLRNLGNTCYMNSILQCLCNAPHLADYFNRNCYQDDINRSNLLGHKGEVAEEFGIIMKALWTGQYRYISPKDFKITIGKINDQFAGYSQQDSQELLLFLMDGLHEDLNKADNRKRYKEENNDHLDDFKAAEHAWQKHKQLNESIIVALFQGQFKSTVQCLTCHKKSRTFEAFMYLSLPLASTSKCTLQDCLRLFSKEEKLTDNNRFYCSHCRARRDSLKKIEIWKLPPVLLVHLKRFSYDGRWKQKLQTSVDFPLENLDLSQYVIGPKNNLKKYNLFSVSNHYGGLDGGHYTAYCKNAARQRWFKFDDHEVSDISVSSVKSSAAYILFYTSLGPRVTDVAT
# USP17 inh = inhibitors of human USP17 deubiquitinase | purified USP17, Ub-rhodamine cleavage fluorescence, 3 h | 6.5% of 47,000 active | inhibition, % at 50 µM | AID 1645855, 2021 | Ubiquitin carboxyl-terminal hydrolase 17-like protein 5 (Homo sapiens), A8MUK1
# USP30 block = inhibitors of human USP30 deubiquitinase. Ubiquitin carboxyl-terminal hydrolase 30 (Homo sapiens), Q70CQ3. purified USP30, Ub-rhodamine cleavage fluorescence. inhibition, % at 25 µM. 5.3% of 47,000 active
# OTUD3 inh = inhibitors of human OTUD3 deubiquitinase; purified OTUD3, Ub-rhodamine fluorescence, 2 h; OTU domain-containing protein 3 (Homo sapiens), Q5T2D3; inhibition, % at 25 µM; 0.7% of 47,000 active
# USP28 inh = inhibitors of human USP28 deubiquitinase; Ubiquitin carboxyl-terminal hydrolase 28 (Homo sapiens), Q96RU2; purified USP28, Ub-rhodamine cleavage fluorescence, 30 min; inhibition, % at 25 µM; 3% of 47,000 active
# The depositor's hits bear a star; i = inactive. Most compounds without a hit are left out; they make up all but 13% or so of the library. No stated cut-off is given here; in the data, active means inhibition above about 30%; inactive means the rest.
SMILES,USP10 inh,USP8 block,USP17 inh,USP30 block,OTUD3 inh,USP28 inh
CO/C1=C\C(C)=C\C(C)C(O)C(C)C/C(C)=C/C=C/C(OC)C(C(C)C(O)C(C)C2(O)CC(OC3O[C@@H](C)[C@H](O)[C@@H](O)[C@H]3OC)C(C)C(C(C)C)O2)OC1=O (some centres not stated),-12.6,-35.1,0.0,-35.2,-9.9,-19.4
CC(C)C12CN3CC(C(C)C)(CN(C1)C3c1ccccn1)C2O (configuration not stated),2.2,47.4*,39.2*,13.1,0.0,19.5
CC(=O)c1ccc(N2CCNCC2)cc1,1.5,0.4,8.5,22.4,8.8,6.7
CN=C(N)NCCC/C=C/CCC[C@H](C)C[C@H](C)C1OC(=O)C(C)C(O)/C=C/C(C)C(O)CC(O)C(C)C(O)CCC(C)C(O)CC2(O)OC(CC(OC(=O)CC(=O)O)CC(O)CC(O)C(C)C(O)/C=C/C=C/C1C)CC(O)C2O (some centres not stated),-2.0,5.8,31.6*,10.6,-14.4,34.4*
CCN1C[C@]2(COC)CC[C@H](OC)C34C5C[C@@H]6[C@@H](OC)CC7(OCOC7(C13)[C@@H](O)C42)C5[C@H]6OC (some centres not stated),-2.9,-1.9,-7.5,1.1,-7.9,-15.9
O=C(Nc1ccccn1)c1c(O)c2ccccc2n(Cc2ccccc2)c1=O,9.0,68.9*,14.4,12.0,0.3,-1.5
O=C(NCc1ccccn1)c1cc2cccnc2n(Cc2ccccc2)c1=O,-4.5,-34.9,-62.1,-177.5,-50.1,-49.2
Cc1nn(Cc2ccccc2)c(C)c1C(=O)NC1CCCc2ccccc21 (configuration not stated),0.6,-1.6,0.0,54.0*,-0.9,-4.1
CC[C@@]1(O)C[C@H](OC2CC(N(C)C)C(OC3CC(O)C(OC4CCC(=O)C(C)O4)C(C)O3)C(C)O2)c2c(cc3c(c2O)C(=O)c2c(O)ccc(O)c2C3=O)[C@H]1C(=O)OC (some centres not stated),-7.0,-10.0,70.9*,-13.1,11.5,13.2
O=C(Nc1nc2ccccc2s1)c1cccn(Cc2ccc(Cl)cc2)c1=O,9.5,5.1,7.4,-17.1,-3.7,-13.0
CN1C(=O)C23SSC1(CO)C(=O)N2C1Nc2ccccc2C1(C12c4ccccc4NC1N1C(=O)C4(CO)SSC1(C(=O)N4C)C2O)C3O (configuration not stated),2.0,-0.1,-31.7,9.0,14.5,14.7
CC(C)CNC(=O)C1=NOC2(CCNCC2)C1,0.0,-90.8,-11.4,2.6,-2.2,-5.5
CCOC(=O)c1c(C)n(C2CC2)c2ccc(OC)cc12,-0.2,7.7,4.8,-8.1,10.3,37.1*
C/C1=C\C(=O)N(O)CCCC(N)C(=O)OCC/C(C)=C/C(=O)N(O)CCCC(N)C(=O)OCC/C(C)=C/C(=O)N(O)CCCC(N)C(=O)OCC1 (configuration not stated),-12.4,-277.5,-94.2,-395.7,-94.4,-106.5
Cc1nc(NCc2ccco2)nc2c1COCC21CCNC1 (configuration not stated),-1.0,-64.0,-37.5,0.8,6.6,26.8
CC(=O)O[C@H]1[C@]2(O)C[C@]34SS[C@](CO)(C(=O)N3[C@@H]2C[C@@]12O[C@@H](C)C(C)(C)C2=O)N(C)C4=O,0.9,1.3,-32.6,62.9*,12.0,-2.0
c1ccc(N2CCCC3(CN(Cc4ccncc4)CCO3)C2)nc1 (configuration not stated),-1.1,-49.4,-30.3,-96.2,-19.5,-25.4
CCCn1c(C(=O)c2ccc(OCC)cc2)nc2ccccc21,5.6,-1.8,3.0,-6.2,-6.6,-2.9
COc1ccc(C2(CCNCc3ccc(Cl)cc3)CCOC(C)(C)C2)cc1 (configuration not stated),-1.8,0.0,2.8,34.1*,5.4,9.1
CCOC(=O)[C@@H]1[C@@H](c2ccccc2)CN2CCN(C(=O)c3cc(C)on3)C[C@H]12,-7.5,-120.8,-126.4,i,-138.1,-121.7
Cc1nn(Cc2ccccc2)c(C)c1C(=O)NCc1ccccc1,3.1,18.8,11.9,27.6,20.4,14.3
CN1C(=O)[C@@]23CC4=CC=C[C@H](O)C4N2C(=O)[C@]1(CO)SS3 (some centres not stated),-8.4,-16.8,-27.0,34.8*,5.3,-12.7
CC(C)=CCCC1(C)C=Cc2c(O)c3c(c(CC=C(C)C)c2O1)OC12C(=CC4CC1C(C)(C)OC2(C/C=C(/C)C(=O)O)C4=O)C3=O (configuration not stated),81.5*,73.4*,89.3*,70.6*,69.4*,82.2*
CC[C@H]1C=CC(=O)O[C@H]1/C=C/[C@](O)(CCN)C(C[C@@H](O)/C=C\C=C/[C@@H]1CCC[C@H](OC(=O)C2CCCCC2)C1)OP(=O)(O)O (some centres not stated),6.8,2.3,10.4,-0.7,2.2,9.8
C[C@@H]1CC[C@@]2(OC1)O[C@H]1C[C@H]3[C@@H]4CC=C5C[C@@H](O[C@@H]6O[C@@H](CO)[C@@H](O[C@@H]7O[C@@H](C)[C@H](O[C@@H]8O[C@@H](C)[C@H](O)[C@H](O)[C@H]8O)[C@H](O)[C@H]7O)[C@H](O)[C@@H]6O[C@@H]6O[C@@H](C)[C@H](O)[C@H](O)[C@H]6O)CC[C@]5(C)[C@H]4CC[C@]3(C)[C@H]1[C@@H]2C,-2.5,2.6,54.8*,96.0*,12.4,38.0*
SMILES,USP10 inh,USP8 block,USP17 inh,USP30 block,OTUD3 inh,USP28 inh
COc1cccc2c1NC(=O)C21CCN(C(=O)Nc2ccc(F)cc2)CC1,0.2,-13.6,-15.8,1.1,-10.6,-2.4
Cc1ccc(C)c(Cn2cccc(C(=O)Nc3ccccn3)c2=O)c1,3.1,2.3,9.3,19.4,15.2,34.0*
O=C1c2c(O)c(Cl)cc3c2[C@@]2(Oc4cc(Cl)c(O)c5c4[C@]3(O2)[C@@H]2O[C@@H]2C5=O)[C@@H]2O[C@H]12,69.2*,53.9*,75.9*,6.4,83.5*,77.9*
O=C(NCC1CC[C@@]2(CNCCOC2)O1)c1cccnc1 (some centres not stated),-2.9,-20.1,-7.6,-33.3,-9.9,-14.6
COc1cc(C2SCC(=O)Nc3c2c(-c2ccccc2)nn3-c2ccccc2)cc(OC)c1OC (configuration not stated),0.0,-11.2,6.9,-0.7,14.8,77.1*
COc1cccc2c1NC(=O)C21CCN(C(=O)Nc2cccc(C)c2)CC1,-0.6,4.8,53.6*,2.9,-5.6,0.0
Cc1ccccc1COc1ccc(C2SCC(=O)Nc3n[nH]c(C)c32)cc1 (configuration not stated),12.5,-32.0,36.2*,41.2*,12.5,21.8
Cc1cccc(CN2CCC3(CCc4ccccc4C(=O)N3)C2)n1 (configuration not stated),0.6,-7.5,-0.4,-0.6,0.5,-3.1
O=C1CSC(c2ccc(Cl)cc2)c2c(-c3ccccc3)nn(-c3ccccc3)c2N1 (configuration not stated),2.9,7.3,5.1,31.9*,4.4,43.2*
C/C=C/[C@H]1O[C@@](O)([C@@H](C)[C@H](O)[C@H](C)[C@H]2OC(=O)/C(OC)=C/C(C)=C[C@@H](C)[C@@H](O)[C@@H](CC)[C@@H](O)[C@H](C)C/C(C)=C/C=C/[C@@H]2OC)C[C@@H](O[C@H]2C[C@@H](O)[C@H](OC(N)=O)[C@@H](C)O2)[C@@H]1C,-5.1,-5.3,-3.3,-38.7,-18.7,-25.7
COc1ccc(NC(=O)NC[C@H]2C[C@@H]3CCN2C[C@@H]3c2cc(-c3ccco3)nn2C)cc1,-0.1,-0.1,-6.5,-11.6,-11.4,1.8
Clc1ccc(OC2COC3(CCNCC3)C2)cc1 (configuration not stated),0.4,2.0,0.3,-9.2,-0.9,0.0
